This is a sample that favours compounds with a hit; in the whole collection about 5% have one here.
LmPK inh = inhibitors of Leishmania mexicana pyruvate kinase. purified LmPK, Kinase-Glo ATP luminescence, 1 h. Potency, µM (top dose mostly 57.5 µM), without a hit: at the top dose activity change, negative = inhibition, usual class: inhibitors. 0.37% of 290,000 active. AID 1721; note: potency is the fitted concentration of half-maximal effect
Target sequence (Q27686 whole entry, looked up): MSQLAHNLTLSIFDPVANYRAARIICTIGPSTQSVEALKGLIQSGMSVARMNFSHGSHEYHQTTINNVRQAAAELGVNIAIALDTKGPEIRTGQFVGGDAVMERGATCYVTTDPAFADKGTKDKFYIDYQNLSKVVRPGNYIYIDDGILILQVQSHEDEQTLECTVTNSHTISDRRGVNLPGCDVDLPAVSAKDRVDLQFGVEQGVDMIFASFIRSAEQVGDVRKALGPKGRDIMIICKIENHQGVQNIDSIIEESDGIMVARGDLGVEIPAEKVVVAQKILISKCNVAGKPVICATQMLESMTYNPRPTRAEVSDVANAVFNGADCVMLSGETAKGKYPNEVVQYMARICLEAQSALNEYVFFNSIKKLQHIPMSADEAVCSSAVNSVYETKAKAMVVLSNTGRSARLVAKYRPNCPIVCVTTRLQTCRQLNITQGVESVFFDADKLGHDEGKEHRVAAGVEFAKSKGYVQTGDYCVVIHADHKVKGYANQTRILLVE
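Purified LmPK (0.1 nM) converted ADP (0.1 mM) to ATP with PEP (0.5 mM) in imidazole buffer pH 7.2 with KCl and MgCl2, 1 h at room temperature. ATP was read by Kinase-Glo luminescence; data normalized to uninhibited and no-enzyme controls.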
HCMV antiviral = blocks human cytomegalovirus replication. HFF cells, HCMV-luciferase reporter, 72 h; stronger effect = lower value. activity change, negative = inhibition, % at 57.5 µM. 4.5% of 410,000 active; in the data active = activity change below about -60%; inconclusive = no clear call, values can overlap the other calls; inactive = above about -39%
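Inhibition of viral replication was scored as loss of reporter luminescence in HFFs infected with HCMV-luciferase (MOI 1 PFU/cell) for 72 h; compounds tested at 2 doses, normalized to buffer and Salinomycin controls.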
TbPYK inhibitor = blocks Trypanosoma brucei pyruvate kinase; TbPYK enzyme, Kinase-Glo Plus ATP luminescence, 45 min; 0.12% of 410,000 active; Potency, µM (top dose mostly 76.8 µM), inactives show at the top dose activity, negative = inhibition, hits mostly inhibitors; note: potency is the fitted concentration of half-maximal effect; nearly all actives have a fitted effect of over 50% in size
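T. brucei PYK with substrate was exposed to pin-transferred compounds across a concentration series, then started with 130 uM ADP (final). After 45 min at room temperature, Kinase-Glo Plus luminescence was read, normalized and curve-fitted.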
VACV Venus inh = inhibitors of vaccinia virus (Venus reporter). Vaccinia virus Venus reporter expression, fluorescence. Potency, µM (highest dose often 36.5 µM), for inactives: at the highest dose activity change, negative = inhibition, hits mostly inhibitors. 0.46% of 330,000 active; calls by dose curve; tested in A549 cells; note: potency is the fitted concentration of half-maximal effect; nearly all actives have a fitted effect of over 30% in size
Vaccinia mCherry = inhibitors of vaccinia virus infection (mCherry reporter signal) | Vaccinia virus mCherry reporter infection, fluorescence | Potency, µM (series often up to 36.5 µM), inactives show at the highest dose activity change, negative = inhibition, actives largely listed as inhibitors | 0.63% of 310,000 active; calls by dose curve; tested in A549 cells; note: potency is the fitted concentration of half-maximal effect; nearly all actives have a fitted effect of over 35% in size
The depositor's hits bear a star; ! = not active in a repeat; [ ] = another dose, or the depositor's remark. Unless noted, calls come from the whole dose curve; as a rule, active = well fitted curve in the direction sought with a large enough effect; inconclusive = small, poorly fitted or top-dose-only effect, or another doubt; inactive = no such curve, though single readings can be large; an effect the other way counts as inactive or inconclusive. % is set by controls: 0 for no effect and ±100 for the full control effect.

COc1ccccc1N1CCN(CC(=O)Nc2ccc(-n3cnnn3)cc2)CC1 was read as LmPK inh -5%, HCMV antiviral 21, TbPYK inhibitor 3%, VACV Venus inh 1% and Vaccinia mCherry -11%.
Screening NC[C@H](Cc1ccccc1)NCCCCC1CCCCC1 returned HCMV antiviral -3, TbPYK inhibitor 2%, VACV Venus inh -4% and Vaccinia mCherry inconclusive.
`Cc1ccc(C)c(C(=O)C(C)OC(=O)c2cccn2C)c1` (stereo unspecified) gave LmPK inh 6%, HCMV antiviral -3, TbPYK inhibitor -11% and VACV Venus inh -13%.
For CCC(c1nnnn1Cc1ccccc1)N1CCC(n2c(=O)[nH]c3ccccc32)CC1 (stereo unspecified) the results were HCMV antiviral -61*, TbPYK inhibitor 2%, VACV Venus inh -19% and Vaccinia mCherry -5%.
Screening COc1ccc(C(=O)N(Cc2ccc(N(C)C)cc2)CC2CCCO2)cc1 (stereo unspecified) returned HCMV antiviral -31, TbPYK inhibitor 7%, VACV Venus inh -6% and Vaccinia mCherry -9%.
CN1C(=O)C(C)(C)c2cc(S(=O)(=O)N3CCCC(C(=O)NCc4ccc(Cl)cc4)C3)ccc21 (stereo unspecified) was read as LmPK inh -2%, HCMV antiviral 8, TbPYK inhibitor 2%, VACV Venus inh inconclusive and Vaccinia mCherry inconclusive.
For COc1ccc(C)cc1-n1c(SCC(=O)NCc2ccco2)nc2c([nH]c3ccccc32)c1=O the results were HCMV antiviral inconclusive, TbPYK inhibitor 5%, VACV Venus inh -18% and Vaccinia mCherry -10%.
CCOc1ccc(NS(=O)(=O)c2ccc(C(=O)N3CCCCC3)cc2)cc1 was read as LmPK inh -6%, HCMV antiviral -33, TbPYK inhibitor 0%, VACV Venus inh -24% and Vaccinia mCherry inactive.
Screening O=C(CSc1nc2ccc([N+](=O)[O-])cc2s1)NCC1CCCO1 (stereo unspecified) returned LmPK inh 3%, HCMV antiviral -71*, TbPYK inhibitor 0%, VACV Venus inh 2% and Vaccinia mCherry inactive.
CCCn1c(NC(=O)c2cccc(S(=O)(=O)N3CCCC3)c2)nc2ccccc21 was read as LmPK inh 0%, HCMV antiviral -97* and TbPYK inhibitor -5%.
For CCOC(=O)c1ccc(Nc2cc(C)nc(-c3ccccc3)n2)cc1 the results were LmPK inh 3%, HCMV antiviral -76*, TbPYK inhibitor 4%, VACV Venus inh inconclusive and Vaccinia mCherry inconclusive.
Screening CN(c1ccccc1)S(=O)(=O)c1nnc(NC(=O)c2cccs2)s1 returned HCMV antiviral 15, TbPYK inhibitor 4%, VACV Venus inh 1% and Vaccinia mCherry 1%.
`Cc1ccc(C2=Nc3ccc(Br)cc3C(c3ccncc3)=NN2)cc1` gave LmPK inh 6%, HCMV antiviral 0, TbPYK inhibitor -1%, VACV Venus inh -7% and Vaccinia mCherry inactive.
Screening C(=C\c1cccs1)/c1ccccn1 returned VACV Venus inh inconclusive and Vaccinia mCherry -3%.
COc1ccc(/C=N/Nc2nc(N3CCCCC3)nc(N3CCCCC3)n2)cc1[N+](=O)[O-] was read as LmPK inh 2%, HCMV antiviral -74*, TbPYK inhibitor 9%, VACV Venus inh inconclusive and Vaccinia mCherry inconclusive.
CCN(C(=O)c1ccc(C(C)(C)C)cc1)c1nnc(Cn2nnc3ccccc32)s1 was read as LmPK inh 1%, HCMV antiviral -65*, TbPYK inhibitor 0%, VACV Venus inh inconclusive and Vaccinia mCherry inconclusive.
CCOC(=O)N1CCN(C(=O)CSc2nnc(-c3cc(OC)cc(OC)c3)o2)CC1 was read as LmPK inh -3%, HCMV antiviral 50, TbPYK inhibitor -14% and VACV Venus inh inconclusive.
Screening COc1ccc(CC(N)c2csc(Nc3ccc(S(C)(=O)=O)cc3)n2)cc1 (stereo unspecified) returned HCMV antiviral -14, TbPYK inhibitor -1%, VACV Venus inh -18% and Vaccinia mCherry 19%.
`CS(=O)(=O)N(CC(=O)NCC1CCCO1)c1ccc(F)c(Cl)c1` (stereo unspecified) gave LmPK inh -2%, HCMV antiviral -60*, TbPYK inhibitor -2% and VACV Venus inh 0%.
For COc1ccccc1CNC(=O)c1cc(-c2ccc(F)cc2OC)n[nH]1 the results were HCMV antiviral -5, TbPYK inhibitor 3%, VACV Venus inh -13% and Vaccinia mCherry 15%.
Screening COc1ccc(CCNC(=O)C2CCN(S(=O)(=O)c3ccc(C)cc3)CC2)cc1OC returned LmPK inh -2%, HCMV antiviral -5 and TbPYK inhibitor 3%.
Screening COC(=O)c1cc2oc(C)cc2n1CC(=O)N1CCCc2ccccc21 returned LmPK inh 5%, HCMV antiviral 6 and TbPYK inhibitor -19%.
For CCc1ccc(-c2ccc3nnc(SCC(=O)Nc4cccc(C(C)=O)c4)n3n2)cc1 the results were HCMV antiviral -22, TbPYK inhibitor -8%, VACV Venus inh -19% and Vaccinia mCherry -9%.
Screening Oc1ccc(/C=N/Nc2nccnc2Cl)cc1 returned LmPK inh 5µM*, HCMV antiviral 54, TbPYK inhibitor inconclusive, VACV Venus inh -6% and Vaccinia mCherry -19%.
CCOC(=O)Nc1ccc(NCc2ccc(F)cc2)nc1N was read as HCMV antiviral -24, TbPYK inhibitor 32µM*!, VACV Venus inh 2% and Vaccinia mCherry 19%.
`C(=Cc1c[nH]c2ccccc12)c1ccc2ccccc2n1` gave HCMV antiviral -92*, TbPYK inhibitor -7%, VACV Venus inh -10% and Vaccinia mCherry 0.71µM*.
`CCCCCCCCN1C(=O)[C@H](CC(=O)NCc2cccc(C(F)(F)F)c2)C[C@@]2(C(=O)OC)CC(C)(C)CC=C12` gave HCMV antiviral -22, VACV Venus inh -28% and Vaccinia mCherry -22%.
`S=C1SCN(Cc2cccnc2)CN1Cc1ccccc1` gave LmPK inh 9%, HCMV antiviral -94*, TbPYK inhibitor -3%, VACV Venus inh inconclusive and Vaccinia mCherry inconclusive.
For CCn1c(CNC(=O)c2cc(OC)c(OC)c(OC)c2)cc2ccccc21 the results were LmPK inh 11%, HCMV antiviral -61*, TbPYK inhibitor 4%, VACV Venus inh -6% and Vaccinia mCherry inactive.
Screening COc1ccc(NS(=O)(=O)c2cc(-c3onc(C)c3C)ccc2C)c(OC)c1 returned HCMV antiviral 12, TbPYK inhibitor 1%, VACV Venus inh -5% and Vaccinia mCherry inactive.
`Cc1cc(N=Nc2ccccc2C)ccc1N` gave HCMV antiviral 27, TbPYK inhibitor -2%, VACV Venus inh -23% and Vaccinia mCherry inconclusive.
COCCCNC(=O)c1ccc(-n2c(-c3ccccc3)cc3c2CCC(C)C3)cc1 (stereo unspecified) was read as HCMV antiviral inconclusive, TbPYK inhibitor -8%, VACV Venus inh inconclusive and Vaccinia mCherry inconclusive.
For COc1ccccc1NS(=O)(=O)c1ccc(C(=O)NCc2ccncc2)cc1 the results were HCMV antiviral active and TbPYK inhibitor -11%.
Screening O=C(CCl)Nc1cc(S(=O)(=O)N2CCCCCC2)ccc1Cl returned LmPK inh -1%, HCMV antiviral -64*, TbPYK inhibitor -1%, VACV Venus inh inconclusive and Vaccinia mCherry inconclusive.

Compound activity from PubChem.
